Screening results deposited in PubChem BioAssay by Sanford-Burnham Center for Chemical Genomics.
p-CIP stab down = p/CIP protein destabilization; F442A p/CIP-EGFP cells, EGFP fluorescence, 16 h; decrease of EGFP signal, % at 10 µM; hit rate 0.01% among 290,000;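 active = EGFP signal decrease of at least 30% at 10 µM or well 3 SD below plate mean, unless failing retest; inactive = the rest, including hits failing retest or dose response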
beta cell repl = inducers of beta-cell replication in MIN6 cells; MIN6 cells proliferation, ATPlite luminescence, 48 h; cells starved in 0.2% serum; 100% = growth in 10% serum; proliferation, % at 10 µM; hit rate 0.29% among 330,000;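 active = compounds whose signal lies at least 3.5 SD above the mean of all wells on their plate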;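 also: 0% = DMSO-treated cells in low-serum medium and 100% = 10% serum control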
GRIN3A LBD mod = NR3A (human) ligand-binding domain modulation; Tm shift relative to glycine control, % at 25 µM; NR3A LBD differential scanning fluorimetry, Tm shift; 0% = protein alone, 100% = glycine-bound protein; AID 1259313; hit rate 2.5% among 340,000;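 active = melting temperature shift of at least 10% of the positive control shift, at one fixed dose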
MPTP block = permeability transition pore inhibition | hit rate 1.4% among 360,000 | isolated mouse mitochondria, Ca2+ swelling absorbance, 30 min | AID 602449 | inhibition, % at 10 µM;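 active = inhibition of 50% or more, scaled per plate between neutral and stimulator controls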;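 also: 0% = DMSO wells given calcium and 100% = 1 mM EGTA wells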
FAS TE block = blocks the thioesterase domain of human fatty acid synthase. recombinant FAS-TE, OMFH fluorogenic substrate, fluorescence endpoint. AID 602261. hit rate 0.67% among 360,000. P49327. inhibition, % at 15 µM;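 active = compounds whose normalised, plate-corrected inhibition of enzyme fluorescence in the single-dose primary screen is 50% or more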;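 also: 0% = DMSO with enzyme and 100% = substrate without enzyme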
Numbers without * were called inactive. Only some compounds are listed: those with a hit (about 4.1% of all), similar ones and a draw of the others.

Screening COc1ccccc1N(CCC#N)C(=S)Nc1ccc(S(=O)(=O)N2CCOCC2)cc1 returned beta cell repl 2.9, GRIN3A LBD mod -3.5, MPTP block -0.9 and FAS TE block -2.1.
For CCn1c(=O)n(CC(=O)NC2CCCC(C)C2C)c(=O)c2ccccc21 (stereo unspecified) the results were p-CIP stab down 9.8, beta cell repl 1.1, GRIN3A LBD mod 11.0*, MPTP block -2.6 and FAS TE block -1.5.
`O=C(Nn1c(O)c(C=C2N=c3ccccc3=N2)sc1=S)c1ccc(Cl)cc1` gave p-CIP stab down 8.0, beta cell repl -3.0, GRIN3A LBD mod 32.2*, MPTP block 0.8 and FAS TE block -4.5.
CC(=O)Nc1ccc(/C=N/Nc2nc3ccccc3s2)cc1 was read as p-CIP stab down -4.5, GRIN3A LBD mod 15.5*, MPTP block 2.3 and FAS TE block -0.2.
CCc1ccc(NC(=O)CSc2n[nH]c(C)c2[N+](=O)[O-])cc1 was read as p-CIP stab down 2.1, beta cell repl -2.2, GRIN3A LBD mod -5.2, MPTP block 26.9 and FAS TE block 10.7.
`O=C(N/C=C/c1ccccc1)Nc1ccc(Cl)cc1` gave p-CIP stab down -4.7, beta cell repl -4.5, GRIN3A LBD mod 11.2*, MPTP block -1.5 and FAS TE block 2.4.
COc1ccc(C(=O)Nc2ccc(N3CCCCC3)cc2)cc1Br was read as p-CIP stab down -3.8, beta cell repl 3.1, GRIN3A LBD mod 10.4*, MPTP block 0.8 and FAS TE block -1.2.
For CC(C)c1csc(CN2CCC(N3CCC(C(=O)NCC4CCCO4)CC3)CC2)n1 (stereo unspecified) the results were p-CIP stab down 2.4, beta cell repl -0.9, GRIN3A LBD mod -1.0, MPTP block -1.8 and FAS TE block -4.3.
For C[C@H]1CN(C2CCCCC2)C(=O)[C@@H]1CC(=O)Nc1ccccc1 the results were MPTP block 1.6 and FAS TE block -2.2.
Screening CCOC(=O)C1=C(COC(=O)/C=C/c2ccc(Cl)cc2)NC(=O)NC1C (stereo unspecified) returned p-CIP stab down 4.7, beta cell repl -0.5, GRIN3A LBD mod 0.2, MPTP block -0.7 and FAS TE block -5.9.
Screening CCN(Cc1ccccc1)c1ccc(/C=N/NS(=O)(=O)c2cccc([N+](=O)[O-])c2)cc1 returned p-CIP stab down 4.3, beta cell repl -0.1, GRIN3A LBD mod 10.4*, MPTP block 4.9 and FAS TE block 23.5.
CN(CC(=O)Nc1ccc(Cl)c(C(F)(F)F)c1)C(=O)c1cc(-c2ccncc2)nc2ccccc12 was read as beta cell repl -6.7, GRIN3A LBD mod 21.3*, MPTP block 0.8 and FAS TE block 38.7.
Cc1cc(NC(=O)Nc2cccc(Cl)c2)n(-c2ccccn2)n1 was read as p-CIP stab down 4.3, beta cell repl 0.0, GRIN3A LBD mod 33.4*, MPTP block 43.1 and FAS TE block 27.1.
O=[N+]([O-])c1ccc2nc(-c3ccccc3)[nH]c2c1 was read as p-CIP stab down 3.9, beta cell repl -2.1, GRIN3A LBD mod 16.5*, MPTP block 46.6 and FAS TE block 4.6.
Screening CCCN(CCC)CCNS(=O)(=O)c1ccc2c(c1)CCN2C(=O)C1CCC1 returned p-CIP stab down -4.9, beta cell repl -3.9, GRIN3A LBD mod -0.1, MPTP block -1.1 and FAS TE block -1.8.
Screening Cc1nn(-c2ccccc2)c(C)c1/C=N/NC(=O)c1cccs1 returned p-CIP stab down -3.5, beta cell repl 0.0, GRIN3A LBD mod -0.1, MPTP block 0.8 and FAS TE block -1.7.
`COC(=O)c1nn(-c2ccccc2)c2nnc(Cc3ccc(C)cc3)c(=O)n12` gave p-CIP stab down -19.2, beta cell repl 0.0, GRIN3A LBD mod -1.2, MPTP block 2.4 and FAS TE block -7.6.
`CCCc1c(C)nn(C(=O)/C(C#N)=N/Nc2ccccc2[N+](=O)[O-])c1C` gave p-CIP stab down 12.8, beta cell repl -0.7, GRIN3A LBD mod 14.6*, MPTP block 0.6 and FAS TE block 0.1.
COc1ccccc1[C@@H]1C(c2cccc(Cl)c2)=NN(c2ccc(Br)cc2)[C@H]1C(=O)N1CCOC1=O was read as p-CIP stab down -11.9, beta cell repl -8.0, GRIN3A LBD mod 5.3, MPTP block 0.3 and FAS TE block 22.2.
For C/C(=N\NC(=O)c1ccc(C)cc1C)c1ccc2c(c1)Nc1ccccc1S2 the results were p-CIP stab down 0.4, beta cell repl -2.6, GRIN3A LBD mod 11.6*, MPTP block 3.2 and FAS TE block 4.2.
For CCc1ccc(-c2cc(C)no2)cc1S(=O)(=O)Nc1cc(C)on1 the results were p-CIP stab down -0.1, beta cell repl -0.1, GRIN3A LBD mod 31.3*, MPTP block 0.6 and FAS TE block -4.2.
COc1cc(/C=C/C(=O)CC(=O)/C=C/c2ccc(O)c(OC)c2)ccc1O was read as p-CIP stab down -21.0, beta cell repl -7.6, GRIN3A LBD mod 24.4*, MPTP block 7.2 and FAS TE block 7.9.
For COc1ccc(C)cc1S(=O)(=O)Nc1ccc2c(c1)OCCO2 the results were p-CIP stab down -18.5, beta cell repl -2.9, GRIN3A LBD mod 0.9, MPTP block -0.6 and FAS TE block 0.2.
`CCOc1ccc(NC(=O)Nc2cccs2)cc1` gave p-CIP stab down 3.9, beta cell repl -4.9, GRIN3A LBD mod 18.8*, MPTP block 14.0 and FAS TE block -8.0.
COCCN(Cc1ccccc1)C(=S)Nc1ccc(Cl)cc1 was read as p-CIP stab down -9.3, beta cell repl -1.7, GRIN3A LBD mod -3.5, MPTP block 0.8 and FAS TE block 17.4.
Screening C[C@H](O)[C@@H]1C(=O)N2CCc3c([nH]c4ccccc34)[C@@H]2C[C@@H]1N(C)C(=O)NC1CCCCC1 returned MPTP block -2.9 and FAS TE block -5.3.
CC12CCC(=O)N1C(C(=O)N1CCN(c3cccc(Cl)c3)CC1)CS2 (stereo unspecified) was read as beta cell repl -2.3, GRIN3A LBD mod 2.6, MPTP block 0.3 and FAS TE block -4.6.
Screening O=C(Nc1ccc2oc(=O)ccc2c1)c1ccc(-c2ccccc2[N+](=O)[O-])o1 returned p-CIP stab down -7.1, beta cell repl -1.3, GRIN3A LBD mod 30.4*, MPTP block 6.3 and FAS TE block 1.7.
For COc1cc(OC)cc(C(=O)Nc2ccc(-n3cnnn3)c(C)c2)c1 the results were p-CIP stab down -4.5, beta cell repl 0.5, GRIN3A LBD mod -1.1, MPTP block 16.8 and FAS TE block -2.8.
`CCOc1ccc2[nH]c(C)c(CN3CCCCCC3)c(=O)c2c1` gave p-CIP stab down 4.6, beta cell repl -0.5, GRIN3A LBD mod 4.3, MPTP block 0.6 and FAS TE block -1.7.
For CCOc1ccc(NC(=O)C(C)Oc2ccccc2C(=O)Nc2cccc(Cl)c2Cl)cc1 (stereo unspecified) the results were p-CIP stab down -9.1, beta cell repl -0.7, GRIN3A LBD mod 11.6*, MPTP block 3.0 and FAS TE block 27.8.
`O=S(=O)(c1ccc2nc(Nc3ccccc3)ccc2c1)N1CCCCC1` gave p-CIP stab down -2.6, beta cell repl -6.9, GRIN3A LBD mod 29.8*, MPTP block -0.6 and FAS TE block 37.7.
`CCCCc1c(-c2ccccc2)ncn1CCc1ccccc1OC` gave MPTP block 4.2 and FAS TE block 16.9.
